{"source": "PubChem BioAssay (Tox21)", "note": "Unmarked numbers belong to inactive results. Entries that show only a call come without a potency. Calls of active or inactive are those of the source. Calls follow the shape of the dose curve; as a rule, active = well fitted curve in the direction sought with a large enough effect in the repeat runs; inconclusive = weak or mixed curves; inactive = flat fitted curve, though single readings scatter.", "data": [{"assay": "qHTS assay to test for compound auto fluorescence at 590 nm (red) in HepG2 cell free culture (AID 720684)", "settings": "cell-free medium autofluorescence, red 540/590 nm; series mostly up to 91.3 µM", "from_the_text": "U.S. Tox21 Program National Center for Advancing Translational Sciences [NCATS] NIH Chemical Genomics Center [NCGC] U.S. Environmental Protection Agency [EPA] National Institutes of Environmental Health Sciences [NIEHS] National Toxicology Program [NTP] U.S. Food and Drug Administration [FDA] Tox21 Assay Overview: Compound auto fluorescence often interferes with screening of the compound library against various biological targets and signaling pathways. Some of these compounds may have fluorophoric properties. Such properties may interfere with the assay outputs resulting in false positives and/or negatives. To decrease such complications and ensure the compound activities are relevant in terms of biological response, the Tox21 10K compound library was screened for auto fluorescence. From the fluorophores used as reporter signals in our screening assays, the auto fluorescence equivalencies of compounds against three fluorophores have been evaluated: Triamterene, Fluorescein and Rose Bengal sodium for blue, green and red fluorescence, respectively. The fluorescence intensities were measured using Excitation/Emission wavelengths at 405/460nm, 485/535nm and 540/590nm for blue, green and red labels, respectively. This assay includes the red fluorescence data.\nTox21 Assay Protocol Summary: 5 uL of culture medium (MEM containing 10% FBS) per well was dispensed into black wall/clear bottom 1536-well plates using a Multidrop Combi Dispenser (ThermoFisher Scientific, Waltham, MA). After 23 nL compound or DMSO vehicle was transferred into assay plate by a pintool work station (Kalypsys, San Diego, CA), fluorescence intensities in the assay plates were measured by an Envision (PerkinElmer, Shelton, CT) plate reader using three labels for measuring blue, green and red fluorescence at […] 460, 535 and 590nm respectively.", "values": [{"smiles": "CCCCCCCCCCCCCCNCCO", "Potency": "inactive"}, {"smiles": "CNCC[C@H](Oc1cccc2ccccc12)c1cccs1", "Potency": "inactive"}, {"smiles": "Oc1c(Br)cc(Br)c2cccnc12", "Potency": "inactive"}, {"smiles": "Clc1ccc(C(Cn2ccnc2)OCc2ccsc2Cl)c(Cl)c1", "note": "(stereo not given)", "Potency": "inactive"}, {"smiles": "C=CC(=O)OCCOCC(CC)(COCCOC(=O)C=C)COCCOC(=O)C=C", "Potency": "inactive"}, {"smiles": "CC(C)(C)C1=CC(=O)C=C(C(C)(C)C)C1=O", "Potency": "inactive"}, {"smiles": "Cc1cc2c(C(C)C)c(O)c(O)c(C=O)c2c(O)c1-c1c(C)cc2c(C(C)C)c(O)c(O)c(C=O)c2c1O", "Potency": "inactive"}, {"smiles": "CCCCOC(=O)C(C)CC", "note": "(stereo not given)", "Potency": "inactive"}, {"smiles": "CC(=O)Oc1ccc(C2(c3ccc(OC(C)=O)cc3)C(=O)Nc3ccccc32)cc1", "Potency": "inactive"}, {"smiles": "CCC(C)(C)c1cc(O)c(C(C)(C)CC)cc1O", "Potency": "inactive"}, {"smiles": "CC(C)(c1cc(Br)c(OCCO)c(Br)c1)c1cc(Br)c(OCCO)c(Br)c1", "Potency": "inactive"}, {"smiles": "CC(C)OC(=O)c1cc(C(=O)OC(C)C)cc([N+](=O)[O-])c1", "Potency": "inactive"}, {"smiles": "CNC(=S)NN", "Potency": "inactive"}, {"smiles": "C=CC(=O)OCC(O)COc1ccccc1", "note": "(stereo not given)", "Potency": "inactive"}, {"smiles": "CCCN(CCc1cccs1)[C@H]1CCc2c(O)cccc2C1", "Potency": "inactive"}, {"smiles": "Cc1cccc(C)c1NC(=O)CN1CCN(CCCC(c2ccc(F)cc2)c2ccc(F)cc2)CC1", "fluorescence, % of Rose Bengal": "-0.0617% [at 18.6 µM]"}, {"smiles": "CC(CN(C)C)CN1c2ccccc2CCc2ccccc21", "note": "(stereo not given)", "fluorescence, % of Rose Bengal": "0.0079% [at 18.6 µM]"}, {"smiles": "CC(C(O)c1ccccc1)N(C)CCOC(c1ccccc1)c1ccccc1", "note": "(stereo not given)", "Potency": "inactive"}, {"smiles": "Clc1ccc(C(Cn2ccnc2)OCc2c(Cl)cccc2Cl)c(Cl)c1", "note": "(stereo not given)", "fluorescence, % of Rose Bengal": "-0.46% [at 18.6 µM]"}, {"smiles": "O=C1OC(OC(=O)c2cccnc2Nc2cccc(C(F)(F)F)c2)c2ccccc21", "note": "(stereo not given)", "Potency": "inactive"}, {"smiles": "COC(=O)C1=C(C)NC(C)=C(C(=O)OCCCN2CCC(c3ccccc3)(c3ccccc3)CC2)C1c1cccc([N+](=O)[O-])c1", "note": "(stereo not given)", "Potency": "inactive"}, {"smiles": "CCOC(=O)COc1ccc(C)cc1", "Potency": "inactive"}, {"smiles": "CO[C@H]1C=CO[C@@]2(C)Oc3c(C)c(O)c4c(O)c(cc(O)c4c3C2=O)NC(=O)/C(C)=C\\C=C/[C@H](C)[C@H](O)[C@@H](C)[C@@H](O)[C@@H](C)[C@H](OC(C)=O)[C@@H]1C", "Potency": "inactive"}, {"smiles": "CCCCCCCC/C=C\\CCCCCCCC(=O)N(C)CC(=O)O", "Potency": "inactive"}, {"smiles": "CCCCCCOc1ccc(O)cc1", "Potency": "inactive"}, {"smiles": "COC(=O)CC#N", "Potency": "inactive"}, {"smiles": "CCN(CC)CCNc1ccc(CO)c2sc3ccccc3c(=O)c12", "Potency": "inactive"}, {"smiles": "O=C1C=CC(=O)N1c1ccccc1", "Potency": "inactive"}, {"smiles": "O=C(Nc1ccc(Cl)cc1)Nc1ccc(Cl)c(C(F)(F)F)c1", "Potency": "inactive"}, {"smiles": "CCCCCCCC/C=C/CCCOC(C)=O", "Potency": "inactive"}, {"smiles": "CC(=O)OC(OC(C)=O)c1ccc([N+](=O)[O-])o1", "Potency": "inactive"}, {"smiles": "COC(=O)[C@]1(C)CCC[C@@]2(C)[C@H]1CC=C1C=C(C(C)C)CC[C@@H]12", "Potency": "inactive"}, {"smiles": "CCCCCCCCCCCCCCCC", "Potency": "inactive"}, {"smiles": "CN(C)CCCN1c2ccccc2Sc2ccc(C(F)(F)F)cc21", "Potency": "inactive"}, {"smiles": "CCCCN(CCCC)CCC(O)c1cc2c(Cl)cc(Cl)cc2c2cc(C(F)(F)F)ccc12", "note": "(stereo not given)", "fluorescence, % of Rose Bengal": "0.0098% [at 18.6 µM]"}, {"smiles": "C[Si](C)(C)Cl", "Potency": "inactive"}, {"smiles": "CN(C)c1ccc(N=Nc2ccccc2C(=O)O)cc1", "Potency": "inactive"}, {"smiles": "CNC(=O)c1cc(Oc2ccc(NC(=O)Nc3ccc(Cl)c(C(F)(F)F)c3)cc2)ccn1", "Potency": "inactive"}, {"smiles": "CCCCCCCCCCOCC(O)CN", "note": "(stereo not given)", "Potency": "inactive"}, {"smiles": "CCO[Si](CCCSSSSCCC[Si](OCC)(OCC)OCC)(OCC)OCC", "Potency": "inactive"}]}]}
